Compound activity as filed in PubChem BioAssay.
DAGLB inh: diacylglycerol lipase beta (human) inhibition | Q8NCG7 | HEK293T DAGLB membrane lysate, EnzChek fluorogenic substrate | inhibition, % at 5.17 µM | 340,000 tested, 0.059% active; in the data active = inhibition above about 34%;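 note: 0% = enzyme with vehicle and 100% = wells lacking enzyme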
pPAFAH inh: pPAFAH (human) enzyme inhibition; Q13093; recombinant pPAFAH, FP-rhodamine probe fluorescence polarization; inhibition, % at 3.39 µM; 330,000 tested, 1.5% active;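 active = inhibition above the mean inhibition across the screen plus 3 SD, cut at about 25% in these data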;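 note: inhibitors block binding of the rhodamine activity-based probe so polarization drops; 0% = enzyme with DMSO and 100% = wells lacking pPAFAH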
PAFAH2 inh: PAFAH2 (human) inhibition. 340,000 tested, 0.99% active. recombinant PAFAH2, FP-rhodamine activity probe, fluorescence polarization. inhibition, % at 3.39 µM. Q99487;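 active = inhibition above the mean over all tested compounds plus 3 SD, cut at about 30% in these data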;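 note: inhibitors block probe labeling of enzyme so polarization drops; 0% = enzyme with DMSO and 100% = wells lacking PAFAH2 protein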
ATG4B inhibitor: blocks human ATG4B protease cleavage of LC3 substrate; Q9Y4P1; ATG4B cleavage of LC3-PLA2, NBD-HPC fluorescence, 1 h; inhibition, % at 8.33 µM; 340,000 tested, 0.51% active; in the data active = inhibition above about 40%
PAFAH1B3 FP inh: blocks human PAF acetylhydrolase 1B catalytic subunit 3; recombinant PAFAH1B3, FP-rhodamine probe, fluorescence polarization; inhibition, % at 3.39 µM; Q15102; 340,000 tested, 0.28% active;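 active = inhibition above the screen-wide average of all tested compounds plus 3 SD, cut at about 25% in these data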;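 note: 0% = enzyme with DMSO only and 100% = wells lacking PAFAH1B3 protein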
PAFAH1B2 inh: inhibitors of human PAFAH1B2; recombinant PAFAH1B2, FP-rhodamine activity probe, fluorescence polarization; inhibition, % at 3.39 µM; 340,000 tested, 1.2% active;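 active = inhibition above the mean of all tested compounds plus 3 SD, cut at about 24% in these data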;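 note: 0% = enzyme with DMSO and 100% = wells lacking PAFAH1B2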
* = called active by the depositor; · = no result shown. A selection: hits, their analogues and other compounds. The true share with any hit is near 3%.

SMILES	DAGLB inh	pPAFAH inh	PAFAH2 inh	ATG4B inhibitor	PAFAH1B3 FP inh	PAFAH1B2 inh
CCCCn1c(/C=C/c2ccco2)nc2ccccc21	1	16	4	9	0	-1
O=C(O)c1ccc([N+](=O)[O-])c2c1C(=O)c1ccccc1C2=O	0	5	16	-1	15	14
O=c1[nH]c2ccc(S(=O)(=O)N3CCC(Cc4ccccc4)CC3)cc2o1	3	14	4	-2	0	29*
O=C(CCN1C(=O)C2CC=CCC2C1=O)Nc1cccc(Cl)c1 (stereo not drawn)	2	3	-8	-7	-6	5
O=C1CC(c2cccc(Br)c2)c2cc3c(cc2N1)CCC3 (stereo not drawn)	2	28*	1	9	4	5
CCOC(=O)Cn1c(=O)oc2cc(S(=O)(=O)Nc3cccc(C)c3)ccc21	-2	26*	7	-10	-6	3
O=c1[nH]c(S)c(/C=C2\C=Nc3ccccc32)s1	·	25*	·	-9	·	·
CN(C(=O)Nc1cnccc1C(F)(F)F)C1CCCCC1	1	-5	2	1	-2	6
Cc1cccc(Nc2nc(-c3ccc(O)cc3O)cs2)n1	1	12	0	9	13	1
O=C(Nc1ccnc(-c2ccncc2)n1)C1CC1	2	3	10	-5	5	0
N#Cc1ccsc1NC(=O)COC(=O)c1ccc(NC(N)=O)cc1	0	3	5	-11	-18	-9
O=C(O)CCCCCN1C(=O)/C(=C\c2ccc(-c3ccc(Cl)cc3)o2)SC1=S	0	1	3	7	4	-2
CN(C)S(=O)(=O)c1ccc(C(=O)OCn2nnc3ccccc3c2=O)cc1	2	1	3	-13	9	5
CCN(CC(=O)Nc1c(F)cccc1F)C(=O)c1ccc(N2CCCC2)c([N+](=O)[O-])c1	5	-1	0	4	4	1
C(=N\C(/N=C/c1ccco1)c1ccco1)/c1ccco1	2	13	6	-4	14	0
Cn1c(COc2ccc(Cl)cc2)nnc1SCc1ncc(-c2ccccc2)o1	-1	-4	14	-17	12	36*
O=C1c2ccccc2C(=O)c2c([N+](=O)[O-])ccc(O)c21	0	27*	40*	-10	64*	43*
N#CCCn1cc(/C=C/C(=O)O)c(-c2ccc(F)cc2)n1	-1	-6	1	-9	-2	1
Nc1nccnc1C(=O)OCC(=O)NC1CCCc2ccccc21 (stereo not drawn)	3	7	2	-1	9	0
N#CCC(=O)Nc1ccc(C(=O)OCC(=O)c2c[nH]c3ccccc23)cc1	-3	-14	-11	18	-20	-11
CCN(CC)c1ccc(NC2CC(=O)N(CCc3ccc(OC)cc3)C2=O)cc1 (stereo not drawn)	11	28*	5	-8	9	3
CSc1nnc(-c2ccco2)c(-c2ccco2)n1	0	31*	21	-1	7	8
COc1ccc2[nH]c(C(=O)O)c(NS(=O)(=O)c3ccc(C)c(C)c3)c2c1	-1	10	7	5	9	18
Nc1nc(NCC(=O)O)nc(NCc2ccccc2)c1[N+](=O)[O-]	-2	4	-1	1	10	28*
CCN1CCN(c2ccc(S(=O)(=O)N3CCCCC3)cc2NC(=O)/C=C/c2cc(OC)ccc2OC)CC1	3	26*	0	-9	-2	-7
N#CC1=C(N)SC(N)=C(C#N)C1c1ccoc1	·	68*	·	·	·	·
CCOC(=O)c1c(S(=O)(=O)N2CCCCCC2)c(C)n(C)c1C	0	2	-9	-4	5	2
COc1ccccc1CNc1ccc(N2CCCCC2)cc1	17	27*	4	0	8	7
C=CCC1C=C(C)CC(CC=C)N1 (stereo not drawn)	1	0	-1	1	-3	5
Cc1ccc(C(CCN(Cc2ccccc2)C(=O)c2ccco2)c2ccco2)cc1 (stereo not drawn)	5	30*	15	37	1	-4
